Assay outcomes from PubChem BioAssay.
Sampled rows, rich in hits. Any-hit rate of the full collection: about 21%.
Pf growth 96h – P. falciparum growth inhibition at 96 hours; Potency, µM (titrated, usually from 28.7 µM), for inactives: top-dose activity change, negative = inhibition, hits mostly inhibitors; 320,000 compounds, 6.9% hits; P. falciparum luciferase reporter growth, 96 h; active = well fitted inhibition curve with a large enough effect; inconclusive = small, poorly fitted or top-dose-only effect, or another doubt; inactive = no such curve, though single readings can be large or run the other way; also: potency is read from the fitted curve at half-maximal effect; % is scaled to controls: 0 for no effect and ±100 for the full control effect
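P. falciparum expressing integrated firefly luciferase, in erythrocytes at 2% hematocrit, 0.05% parasitemia, incubated with compounds 96 h at 37 C, 5% CO2. Growth inhibition read as loss of luminescence; two-generation exposure targets delayed-death apicoplast inhibitors.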
Cycloheximide cs – counter-screen for Shiga toxin inhibitors: cycloheximide protein synthesis inhibition; max response, %; 300,000 compounds, 12% hits; cell reporter, cycloheximide protein synthesis inhibition counterscreen; AID 2314; in the data active = max response mostly above about 13%, no sharp cut-off; inactive = mostly below about 14%; also: read at 38.3 µM for the half of the compounds with a filed dose; 0% is about no effect
SARS PLP yeast – blocks SARS-CoV papain-like protease in a yeast assay | S. cerevisiae expressing SARS-CoV PLpro, growth rescue | Potency, µM (top dose mostly 32.9 µM), inactives show top-dose activity, positive = growth rescue, most hits filed as activators | 330,000 compounds, 0.19% hits; also: potency is read from the fitted curve at half-maximal effect; 0% is about no effect; nearly all actives have a fitted effect of over 55% in size
NS1 inh – inhibitors of influenza NS1 protein function; Potency, µM (titrated, usually from 46.1 µM), for the others: top-dose activity, positive = more growth; 270,000 compounds, 0.4% hits; AID 2326; also: potency is read from the fitted curve at half-maximal effect; actives are rising curves; nearly all actives have a fitted effect of over 50% in size
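Recovery from NS1-induced slow growth read by OD600 in budding yeast switched to galactose assay medium (pH 6.0, -URA) at 1:100 dilution. Compound 23 nl per well; the matching strain lacking NS1 serves as control.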
Pf growth 48h – P. falciparum growth inhibition at 48 hours (one generation) | 310,000 compounds, 5.9% hits | Potency, µM (highest dose often 28.7 µM), inactives show at the highest dose activity change, negative = inhibition, hits mostly inhibitors | P. falciparum luciferase growth in erythrocytes, 48 h | AID 504832; active = well fitted inhibition curve with a large enough effect; inconclusive = small, poorly fitted or top-dose-only effect, or another doubt; inactive = no such curve, though single readings can be large or run the other way; also: potency is read from the fitted curve at half-maximal effect; % is scaled to controls: 0 for no effect and ±100 for the full control effect
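Luminescence readout; reporter = integrated firefly luciferase in P. falciparum. RBC culture at 2% hematocrit, 0.1% parasitemia final, 37 C/5% CO2; decreased signal taken as growth inhibition.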
Shiga toxin inh – blocks Shiga toxin action in Vero cells; Vero cells, Shiga toxin protein synthesis inhibition reporter; inhibition, % at 38.7 µM; 290,000 compounds, 9.2% hits; AID 2315; in the data active = inhibition mostly above about 28%, no sharp cut-off; inactive = mostly below about 43%; also: 0% is about no effect
An asterisk follows results filed as active; ? = inconclusive; . = no result shown; [ ] = remark or other dose. Unless noted, calls follow the shape of the full dose curve.

SMILES	Pf growth 96h	Cycloheximide cs	SARS PLP yeast	NS1 inh	Pf growth 48h	Shiga toxin inh
CC(=O)Nc1cccc(C(=O)NNC(=O)c2n[nH]c(=O)c3ccccc23)c1	-9%	.	1%	.	-3%	.
c1ccc(-c2nnnc3ccccc23)cc1	-4%	-2	20%	11%	-1%	4
O=C(NCCc1nc2ccccc2[nH]1)/C(=C/c1ccc2c(c1)OCO2)NC(=O)c1ccc(Cl)cc1Cl	?	2	-7%	-25%	-9%	-16
Cc1nc2ncccn2c1-c1csc(NCc2ccco2)n1	1%	11	3%	-4%	?	9
Cc1ccc(C)c(NC(=S)N=Nc2c(O)n(C)c3ccc(S(=O)(=O)N4CCOCC4)cc23)c1	-9%	-2	-3%	27%	6.6µM*	-5
O=C(CSc1ncn(-c2ccccc2)n1)Nc1nncs1	33%[1.15 µM]	-1	1%	-6%	14%	-9
CCc1ccc(NC(=S)Nn2cnnc2)cc1	9%	11	1%	.	17%	-15
COc1cc(/C=C(\C#N)c2ccccn2)cc(OC)c1O	-28%	17	-2%	-37%	-11%	3
COc1cccc(C(=O)NCCS(=O)(=O)NCCc2ccccc2)c1	125%	.	1%	.	51%	.
Cc1ccc(S(=O)(=O)N2CCC(C(=O)NCCC3=CCCCC3)CC2)c(C)c1	?	.	-2%	.	?	.
Cc1onc(-c2c(F)cccc2Cl)c1C(=O)Nc1sc2c(c1C(N)=O)CCC2	?	-4	-17%	8%	.	4
Cn1c(=O)c2c(nc(CN3CCN(c4ccccc4)CC3)n2Cc2ccccc2F)n(C)c1=O	.	-4	1%	-7%	-17%	2
Cc1ccc2[nH]c(=O)c(CN(CCCN3CCOCC3)C(=O)Nc3cccc(Cl)c3)cc2c1	1%	1	-18%	-11%	8.3µM*	-4
CCCC(=O)Nc1ccc2c(c1)nc1n2CCN(C2CCCCC2)C1	?	2	-1%	4%	?	4
CCc1cccc(NC(=O)CCc2c(C)nn(-c3ccc(N4CCOCC4)nn3)c2C)c1	4%	26*	1%	2%	?	27
Cc1nn(CC(=O)OCC(=O)c2ccc(OC(F)F)cc2)c(C)c1[N+](=O)[O-]	34%	.	-1%	.	4%	.
CCCCn1c(N)c(N(C)C(=O)c2cc3c(F)cccc3s2)c(=O)[nH]c1=O	.	.	-2%	.	.	.
Cc1cccc(NCc2ccc(O)c3ncccc23)c1C	23%	1	4%	5%	-18%	1
COn1c2c(c3c4no[n+]([O-])c4ccc31)CCCC2	-16%	6	-9%	-3%	.	12
COc1ccccc1N(CC(=O)Nc1cccnc1)S(C)(=O)=O	-1%	0	-1%	-4%	-5%	12
COc1cc2[nH]c3ccccc3c2cc1C	-13%	53*	-2%	13%	61%	69*
O=C(O)C1CCCN1S(=O)(=O)c1cccc2nsnc12 (stereo not given)	1%	-2	0%	1%	36%	-7
CCN(CC)CC(=O)Nc1nc(-c2ccc(Cl)cc2)cs1	7%	7	-4%	-9%	.	12
COc1cc(CNCc2ccccn2)ccc1OCc1ccccc1Cl	?	13*	14%	6%	?	33
CSc1ccccc1OCc1cc(C(=O)N(C)Cc2ccc(C)o2)no1	?	54*	-10%	-46%	-6%	79*
SMILES	Pf growth 96h	Cycloheximide cs	SARS PLP yeast	NS1 inh	Pf growth 48h	Shiga toxin inh
O=C(COc1cccc2ccccc12)N/N=C/c1ccncc1	6%	-3	-8%	.	-34%	-9
Cc1ccc(N2C(=O)SC(Cc3ccccc3)C2=O)cc1 (stereo not given)	105%	14*	0%	-5%	31%	42*
COc1ccc(CCNC(=S)N2CCN(S(=O)(=O)c3ccccc3F)CC2)cc1	?	2	-9%	-11%	13µM*	15
O=C(Nc1cccc(F)c1)c1ccc(CSc2ccccc2)o1	102%	55*	-65%	-65%	35%	95*
COC(=O)Nc1c(-c2ccccc2)nc2ccc(C)cn12	4.7µM*	-1	5%	0%	6%	13
Cn1cc(CN2CCC(C(O)c3cccs3)CC2)c(-c2cccc(Cl)c2)n1 (stereo not given)	?	-1	0%	2%	9.3µM*	7
CC1CCN(CCCCOc2cccc(Br)c2)CC1	2.6µM*	-4	-11%	-11%	?	-6
CC(/C=C/c1ccc2c(c1)OCO2)=N/NC(=O)c1cccnc1	39%	23*	2%	6%	36%	62*
CCC1(C)CC2(CCCN(CCC(=O)c3ccccc3)C2)CCO1 (stereo not given)	?	-2	-1%	.	6%	-13
Cc1cccc2c3c([nH]c12)CCNC3	2%	1	1%	6%	-6%	.
OCc1nc2ccccc2n1CCCOc1ccccc1	?	30*	0%	-3%	164%	35*
Cc1ccc(-c2nnc(N3CCN(C(=O)CSc4ncn[nH]4)CC3)c3ccccc23)cc1	.	1	8%	-19%	10µM*	2
COc1ccccc1-c1nn2c(-c3ccco3)nnc2s1	?	68*	-9%	-58%	.	112*
CN1CCN(c2ccccc2NC(=O)c2cc3c(s2)-c2ccccc2OC3)CC1	?	-6	-9%	-4%	10µM*	-7
CCCOc1ccc(N2C(=O)CC(N(CCOC34CC5CC(CC(C5)C3)C4)C(C)=O)C2=O)cc1 (stereo not given)	5.2µM*	-6	-2%	.	44%	-6
O=c1cc(N2CCCCC2)c2ccccc2o1	-45%[5.75 µM]	2	0%	0%	19%	-1
C=CCn1c(O)c(C(C)=Nc2cccc(C(=O)O)c2)c(=O)[nH]c1=O	27%	29*	0%	-2%	12%	62*
COCCCn1c(=O)c2ccccc2n(Cc2cccc(C)c2)c1=O	?	-2	21%	-16%	?	-15
C=Cn1cc[n+](CC(=O)c2cccs2)c1	6.6µM*	-2	3%	-4%	?	-6
Fc1ccc(COc2ccc(-c3nnco3)cc2)c(Cl)c1	38%	30*	-28%	-35%	70%	84*
CNC(=S)N(CCCn1ccnc1)Cc1c(F)cccc1Cl	?	-3	-1%	14%	?	27
CC1(C)Oc2ccc(NC(=O)c3ccco3)cc2O1	-24%	32*	-14%	-29%	138%	91*
CC(C)(C)n1ncc2c(=O)n(CC(=O)c3ccc(Cl)cc3)cnc21	?	78*	-3%	-11%	142%	84*
